Measured values reported in PubChem BioAssay AID504708 (Sanford-Burnham Center for Chemical Genomics, 2011).
The other results are listed elsewhere or left out. Unmarked numbers belong to inactive results. Active and inactive are the calls of the source.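 Rule for the calls: active = inhibition at or below a set negative limit, negative inhibition meaning the enzyme was activated; inactive = the rest.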

Target: Hexokinase HKDC1 (Homo sapiens) (UniProt Q2TB90)
Assay: HKDC1 hexokinase activators, confirmation, biochemical, single concentration (AID 504708)
Details: recombinant HKDC1, G6PDH/diaphorase resazurin fluorescence; at 20 µM; active compounds read low

Chain of Hexokinase HKDC1 (Homo sapiens) (Q2TB90 whole entry, looked up): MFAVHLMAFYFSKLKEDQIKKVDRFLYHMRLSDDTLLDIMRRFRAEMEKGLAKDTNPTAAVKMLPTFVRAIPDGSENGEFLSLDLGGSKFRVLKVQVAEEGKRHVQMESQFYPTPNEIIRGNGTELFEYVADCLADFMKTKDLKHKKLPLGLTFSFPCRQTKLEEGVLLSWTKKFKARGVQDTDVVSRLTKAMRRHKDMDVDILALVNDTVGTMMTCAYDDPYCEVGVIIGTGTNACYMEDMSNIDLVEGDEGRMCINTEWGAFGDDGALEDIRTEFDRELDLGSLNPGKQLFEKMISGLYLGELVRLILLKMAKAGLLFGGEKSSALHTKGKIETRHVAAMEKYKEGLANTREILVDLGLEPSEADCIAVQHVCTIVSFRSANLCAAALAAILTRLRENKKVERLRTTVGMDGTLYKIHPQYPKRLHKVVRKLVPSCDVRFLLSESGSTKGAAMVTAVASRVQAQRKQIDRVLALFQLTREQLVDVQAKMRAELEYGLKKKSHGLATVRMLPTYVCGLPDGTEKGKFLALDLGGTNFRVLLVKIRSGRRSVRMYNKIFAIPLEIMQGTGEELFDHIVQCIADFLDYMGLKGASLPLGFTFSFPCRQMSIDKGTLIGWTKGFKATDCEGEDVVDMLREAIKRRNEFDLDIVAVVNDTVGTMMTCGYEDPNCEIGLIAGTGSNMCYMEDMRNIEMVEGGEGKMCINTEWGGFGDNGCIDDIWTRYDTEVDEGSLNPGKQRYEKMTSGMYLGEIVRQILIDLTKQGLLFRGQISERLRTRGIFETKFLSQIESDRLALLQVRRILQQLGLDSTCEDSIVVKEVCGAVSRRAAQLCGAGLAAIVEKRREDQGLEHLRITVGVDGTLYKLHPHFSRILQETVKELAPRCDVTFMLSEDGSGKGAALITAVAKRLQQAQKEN

SMILES	inhibition
COc1ccc(C(CCN(Cc2ccc(OC)c(OC)c2)C(=O)CCl)c2ccccc2)cc1 (stereo not given)	17.4%
Cc1ccc(Nc2nc(-c3sc(NC(=O)c4ccccc4)nc3C)cs2)cc1	12.1%
Clc1cccc(N=C2NN=C(c3ccc4c(c3)OCCO4)CS2)c1	-99.6% (active)
COc1ccc(N(CC(=O)N/N=C/c2cccc3c2OCCO3)S(=O)(=O)c2ccc(NC(C)=O)cc2)cc1	19.1%
Cc1ccc2oc(=O)c3cnn(CC(=O)N4CCCCCC4)c3c2c1	-63.5% (active)
O=C(NC1=CC(=O)c2ccccc2C1=O)c1ccccc1	69.9%
CC(=O)N(C1=C(Cl)C(=O)c2ccccc2C1=O)c1ccc(C(=O)O)cc1	64.4%
COc1ccc(NC(=O)CSc2ccc(-c3ccco3)nn2)c(OC)c1	70.8%
Cc1cc(C(=O)CCl)c(C)n1CC1COc2ccccc2O1 (stereo not given)	11%
Cc1ccc(N(Cc2cc(=O)[nH]c3ccccc23)C(=O)CCl)cc1	34.5%
O=C1C(Cl)=C(Oc2ccccc2)C(=O)c2ccccc21	77.7%
COc1ccc2c(c1)c(=Cc1ccc(N(C)C)cc1)c1cc(-c3ccccc3)[n+](C)n12	31.2%
CCC(=C/c1sc2ccc3ccccc3c2[n+]1C)/C=C1\Sc2ccc3ccccc3c2N1C	24.1%
Cc1ccc(C(=O)O)cc1-c1ccc(/C=C2\SC(=O)N(CC(=O)Nc3ccc4c(c3)OCO4)C2=O)o1	13.9%
O=c1ccc2c(-c3ccccc3S(=O)(=O)O)c3ccc(O)c(O)c3oc-2c1O	14.4%
